Only some compounds are listed: those with a hit (about 3% of all), similar ones and a draw of the others.
BioA inh: inhibitors of Mycobacterium tuberculosis BioA enzyme; purified M. tuberculosis BioA enzyme, plate reader; inhibition, % at 9.99 µM; actives 0.096% (n = 360,000); AID 602481; in the data active = inhibition above about 40%
FadD28 binding: blocks FadD28 binding to the bisubstrate probe; fluorescence polarization; inhibition, % at 12.5 µM; actives 0.22% (n = 360,000); AID 588549; in the data active = inhibition above about 8.5%, passing the limit was not always enough
Rv3671c protease: inhibits the M. tuberculosis serine protease Rv3671c; inhibition, % at 5.96 µM; P9WHR9; actives 0.048% (n = 320,000); in the data active = inhibition above about 38%;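 note: extracellular domain of Rv3671c used as enzyme; 0% = enzyme with DMSO and 100% = no enzyme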
Target sequence (P9WHR9 whole entry, looked up, the tested form may be a part): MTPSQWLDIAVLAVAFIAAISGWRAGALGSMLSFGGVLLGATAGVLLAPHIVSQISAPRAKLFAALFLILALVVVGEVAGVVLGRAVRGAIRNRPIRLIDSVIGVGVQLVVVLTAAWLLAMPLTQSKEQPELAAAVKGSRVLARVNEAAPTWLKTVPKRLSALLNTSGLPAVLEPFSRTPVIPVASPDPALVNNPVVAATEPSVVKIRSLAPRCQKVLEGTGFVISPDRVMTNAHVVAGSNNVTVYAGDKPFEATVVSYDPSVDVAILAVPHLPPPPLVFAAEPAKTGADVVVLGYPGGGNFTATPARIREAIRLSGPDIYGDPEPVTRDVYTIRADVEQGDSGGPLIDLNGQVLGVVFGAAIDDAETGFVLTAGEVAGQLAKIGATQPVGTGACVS
GDH-TPI inh: GDH-TPI coupled enzyme inhibition counter-screen; actives 1.2% (n = 360,000); inhibition, % at 4.8 µM; GDH-TPI coupled enzyme counterscreen, NADH absorbance; in the data active = inhibition above about 30%;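 note: 0% = DMSO wells and 100% = wells lacking the enzyme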
FBA Mtb inh: Mtb fructose-bisphosphate aldolase inhibition | P9WQA3 | purified M. tuberculosis FBA, fluorescence read-out | inhibition, % at 1 µM | actives 2.3% (n = 360,000) | AID 588726; in the data active = inhibition above about 27%;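 note: 0% = vehicle and 100% = reference inhibitor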
Active calls of the source: *; x = not tested or not shown; + = active, no number.

SMILES	BioA inh	FadD28 binding	Rv3671c protease	GDH-TPI inh	FBA Mtb inh
Cc1ccc(-c2cc(C(=O)N3CCCC3)c3ccccc3n2)s1	-0.6	-3.7	4.3	17.8	+
COc1ccc(S(=O)(=O)N(C)C[C@H]2OCCCC[C@H](C)Oc3ccc(NS(=O)(=O)c4ccc(C)cc4)cc3C(=O)N([C@H](C)CO)C[C@H]2C)cc1	-1.3	x	x	x	x
CC(=O)Oc1c(-c2ccco2)oc2ccccc2c1=O	x	-1.8	5.2	43.9*	22.2
O=C(CCc1c[nH]c2ccccc12)N/N=C/c1ccc2c(c1)OCO2	x	-2.9	-0.9	37.8*	-1.4
Cc1cc(=O)oc2cc(OC(=O)c3ccco3)ccc12	x	-2.4	x	-2.5	193.8*
CCCc1cc2c(=O)c(-c3cscn3)c(C(=O)OCC)oc2cc1O	0.4	-2.2	-9.0	6.9	-0.2
O=C1c2ccccc2C(Nc2ccccc2)N1c1cccnc1 (stereo unspecified)	2.3	-3.7	6.0	-2.9	-2.0
CCN(CC)c1ccc2cc(C(=O)NCc3ccc(F)cc3)c(=N)oc2c1	-1.3	-2.8	-5.0	0.3	0.1
C#CCOc1c(/C=C\c2nc(O)c([N+](=O)[O-])c(=O)[nH]2)cc(Br)cc1OC	-0.9	-2.4	3.5	49.0*	-3.7
CN(C)/C=C/C(=O)c1ccc([N+](=O)[O-])c(CS(=O)(=O)c2ccc(Cl)cc2)c1	1.1	17.6*	-1.4	13.8	1.6
COc1ccc(/C=C(/C(=O)c2ccc(Cl)cc2Cl)n2cncn2)cc1	1.4	-2.1	4.0	31.9*	-4.1
CCNc1nnc(-c2ccncc2)s1	0.1	-1.4	-5.2	21.0	136.0*
COc1ccc(OC)c(N2C(=O)NC(=O)/C(=C/c3ccc([N+](=O)[O-])s3)C2=O)c1	3.8	20.7*	-2.1	9.4	-3.5
CCN(C(=O)c1cnc2scc(C)n2c1=O)c1ccccc1C	-0.7	-0.6	3.9	30.8*	3.1
Nc1nc(NCc2ccc(Cl)cc2)nc(NCCO)c1[N+](=O)[O-]	0.3	-3.4	5.4	37.5*	-1.7
C/C(=N\NC(=O)c1ccccc1)c1c(O)n(C2CCCCC2)c(=O)[nH]c1=O	-0.2	2.2	17.4	37.9*	-0.8
CN(C)CC(=O)Nc1ccc2c(c1)[C@@H]1C[C@@H](CC(=O)NCc3ccccc3)O[C@H](CO)[C@@H]1O2	-1.1	x	x	x	x
CCCNC(=O)C[C@@H]1CC[C@H]2[C@@H](COC[C@@H](O)CN2CC2CCCCC2)O1	-1.8	x	x	x	x
Cc1cc(=O)oc2cc(OCC(=O)NC3CC(C)(C)NC(C)(C)C3)ccc12	1.9	-1.1	-6.7	16.0	21.2
Clc1cccc(Cc2c(C3CCCCC3)nc3ccc(Cl)cn23)c1	-2.1	-4.6	x	x	-2.5
O=c1cc(-c2ccccc2Cl)oc2c(NS(=O)(=O)c3cc(Cl)cc(Cl)c3O)ccc(O)c12	1.6	13.0*	-7.2	-10.3	-1.1
Cc1cc(S(=O)(=O)ON2C(=O)c3ccccc3C2=O)ccc1F	-3.4	-1.7	6.6	7.6	37.0*
CC1Oc2cc3c(-c4c(O)cc(O)c5c(O)c6c(cc45)OC(C)C(C)C6=O)c(O)cc(O)c3c(O)c2C(=O)C1C (stereo unspecified)	-0.3	31.3*	39.6*	27.4	-2.4
CO[C@H]1CN(C)C(=O)c2cc(NS(C)(=O)=O)ccc2OC[C@@H](C)N(C(=O)C2CC2)C[C@@H]1C	0.2	x	x	x	x
COc1ccc(/C=N/N=C/c2ccc(OC)c(O)c2)cc1O	-1.6	0.6	-0.9	49.5*	-1.5
SMILES	BioA inh	FadD28 binding	Rv3671c protease	GDH-TPI inh	FBA Mtb inh
O=C(N/N=C/C=C/c1ccccc1)c1ccncc1	-1.0	-0.2	-9.4	37.4*	2.2
COCCNC(=O)C[C@@H]1C[C@@H]2c3cc(NS(=O)(=O)c4ccccc4)ccc3O[C@@H]2[C@@H](CO)O1	0.6	x	x	x	x
COc1cc(C2C(C#N)=C(N)OC3=C2C(=O)CCC3)c([N+](=O)[O-])cc1OC (stereo unspecified)	x	20.7*	27.6	17.8	8.4
Cc1ccccc1C(=O)Nc1ccc(C(=O)N/N=C/c2ccncc2)cc1	x	1.6	9.4	12.5	5.1
O=C(O)c1ccccc1NC(c1ccccc1)c1ccc(Cl)cc1 (stereo unspecified)	x	11.7*	-3.5	10.9	12.9
COc1ccc(C(=O)Oc2cccc3cccnc23)cc1[N+](=O)[O-]	x	-1.9	-7.9	3.9	-1.2
C[C@@H]1CCCCO[C@H](CN(C)S(=O)(=O)c2cccs2)[C@H](C)CN([C@@H](C)CO)C(=O)c2cc(N(C)C)ccc2O1	1.4	x	x	x	x
CC(=O)Nc1c(Cl)cnn(-c2ccccc2)c1=O	-3.6	0.7	-2.7	43.5*	1.4
CCCc1cc(=O)oc2cc(C)cc(OC(C)C(=O)N[C@@H](Cc3c[nH]c4ccccc34)C(=O)O)c12 (stereo partly specified)	-0.7	-0.8	-1.3	7.8	3.1
CC(=O)c1ccc(NC(=O)Cc2ccsc2)cc1	2.2	-1.7	1.7	0.8	-0.3
COc1ccc(Cl)cc1C=CC=NNS(=O)(=O)c1ccc(C)cc1	x	-1.2	x	37.1*	0.0
CN=C1SC(CC(=O)Nc2ccccc2F)C(=O)N1/N=C/c1ccc(O)c(OC)c1 (stereo unspecified)	x	-2.0	-8.9	51.6*	2.9
COc1ccc(-c2cnc3c(c2)C(=O)N([C@H](C)CO)C[C@@H](C)[C@@H](CN(C)S(C)(=O)=O)O3)cc1	0.5	x	x	x	x
COc1ccc(C(=O)/C(=C\c2ccco2)N2C=CC=CC2=C(C#N)C#N)cc1	-1.0	-1.5	-16.1	50.9*	-2.0
COc1ccc(CNC(=O)COc2ccc(OC)cc2)cc1	-0.3	21.9*	3.7	-7.2	2.4
CNC[C@H]1Oc2ccc(N(C)C)cc2CC(=O)N([C@@H](C)CO)C[C@H]1C	-2.0	x	x	x	x
O=C(C[C@H]1CC[C@H]2[C@@H](COC[C@H](O)CN2Cc2nccs2)O1)NCc1ccc(-c2ccccc2)cc1	-1.8	x	x	x	x
COc1ccc(S(=O)(=O)N[C@@H]2CC[C@H](CCNC(=O)Cc3ccccn3)O[C@@H]2CO)cc1	-0.8	x	x	x	x
Cn1cc(/C=C(\NC(=O)c2ccccc2)C(=O)NCCCn2ccnc2)c2ccccc21	3.7	-1.7	x	44.2*	-2.4
COC(=O)C1=C(C)NC2=C(C(=O)CC(C)(C)C2)C1c1cn(Cc2ccc(Br)cc2)nc1-c1ccccc1 (stereo unspecified)	0.1	-6.6	-21.4	20.5	19.1
COC(=O)C[C@H]1C[C@H]2c3cc(NC(=O)C4CCC4)ccc3O[C@H]2[C@@H](CO)O1	-0.1	x	x	x	x
CCC(C)n1c(=N)c(C#N)cc2c(=O)n3cc(C)ccc3nc21 (stereo unspecified)	x	-0.3	-9.4	-1.3	11.2
O=c1c(-c2ccc(Br)cc2)coc2c(CN3CCOCC3)c(O)ccc12	7.0	-5.2	1.8	-0.3	18.6
C=CCOc1ccc(/C(O)=C2\C(=O)C(=O)N(CCOC)C2c2cccnc2)cc1 (stereo unspecified)	1.5	-1.8	4.0	34.3*	3.0
COc1ccc(CN2CCOCC2)cc1	0.6	1.7	0.9	14.4	-2.6
SMILES	BioA inh	FadD28 binding	Rv3671c protease	GDH-TPI inh	FBA Mtb inh
O=C(Nc1ccccc1)c1ccccc1NC(=O)c1ccccc1[N+](=O)[O-]	2.0	-2.6	0.4	3.4	2.8
COCCn1c(=S)[nH]c2cc(C(=O)NCc3ccc(F)cc3)ccc2c1=O	-3.9	-0.6	x	18.6	3.9
Cn1c(O)c(C=Nc2ccccc2)c(=O)n(C)c1=O	-0.8	-0.4	-10.4	46.3*	-3.1
O=c1nc(N/N=C/C=C/c2ccccc2)cn[nH]1	x	-3.5	9.2	78.5*	1.0
O=C(CNS(=O)(=O)c1ccc([N+](=O)[O-])cc1)N/N=C/c1ccc(O)cc1O	-2.1	21.9*	-1.1	16.4	0.4
C[C@@H]1CN([C@@H](C)CO)C(=O)CCCn2nncc2CO[C@H]1CN(C)C(=O)Nc1cccc2ccccc12	0.5	0.4	x	0.0	28.6*

Compound activity: PubChem BioAssay, several laboratories
